# Source: PubChem BioAssay AID720647 (Broad Institute, 2013)
# Hit rate of the full screen: of about 380,000 compounds, about 1,300 (0.34%) were called active.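 Rule for the calls: active = drop in luminescence signal, shown as inhibition above about 50% in the replicate tests (limit read from the data, passing the limit was not always enough); inconclusive = probably only some replicates passing the limit; inactive = the rest.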 The sample as a whole holds a higher share of actives than the screen did.
# Test system: Drosophila bursicon receptor LGR2 (rickets)
# Test: inhibitors of bursicon-induced LGR2 CRE-luciferase signal, primary screen, cell-based, HEK293, CRE-luciferase reporter, bursicon stimulation (AID 720647);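 note: agonist challenge used bursicon conditioned medium at about half maximal strength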
# Conditions: bursicon-stimulated, 4 h, at 9.99 µM, active compounds read high
row,SMILES,inhibition
1,Cc1cc(=O)cc(C)n1-c1ccc(Cl)c(Cl)c1,5.96% (inactive)
2,O=C(NCc1ccc2c(c1)OCO2)c1sccc1Br,-10.3% (inactive)
3,NCCCCCC(=O)N/N=C/c1ccc2nccnc2c1,-0.608% (inactive)
4,CCCC(=O)N1CCC2(CC1)CN(C(=O)C1CCCCC1)[C@@H](CO)c1[nH]c3cc(OC)ccc3c12,-2.6% (inactive)
5,N#C[C@@H]1[C@H](c2ccc(C#Cc3ccccc3F)cc2)[C@H](CO)N1C(=O)C1CCCCC1,74.8% (active)
6,CCCCCCCCn1c2c(c(=N)c3c1CCC3)CCCC2,52.6% (active)
7,C[C@H]1CN([C@@H](C)CO)C(=O)c2ccccc2-c2ccccc2CO[C@H]1CN(C)S(=O)(=O)c1cccc(C#N)c1,-1.55% (inactive)
8,COc1cccc2cc(/C(C)=N/NC(=O)c3ccco3)oc12,-27.1% (inactive)
9,CCOC(=O)C(=O)C1C(=O)Nc2ccccc21 (configuration not stated),-14.6% (inactive)
10,COc1cc(SC)ccc1C(=O)Nc1nc(C)cs1,102% (active)
11,COCC#Cc1ccc([C@@H]2[C@H](CO)N3C(=O)CN(C(=O)C4CCC4)C[C@@H]23)cc1,3.87% (inactive)
12,Cc1ccc(S(=O)(=O)Nc2ccc3c(c2)C(=O)N([C@H](C)CO)C[C@H](C)[C@H](CN(C)S(=O)(=O)c2ccc(F)cc2)O3)cc1,2.4% (inactive)
13,O=C1CN(Cc2ccccc2)C[C@H]2[C@H](c3ccc(-c4ccccc4)cc3)[C@@H](CO)N12,-6.09% (inactive)
14,CC=Cc1ccc2n(c1=O)C[C@H]1[C@H](CO)[C@@H](C(=O)NC3CCCC3)N(Cc3cccnc3)[C@@H]21 (mixture of isomers),5.27% (inactive)
15,N#C[C@@H]1[C@@H](c2ccc(C#Cc3cccc(F)c3)cc2)[C@H](CO)N1C(=O)C1CCOCC1,-34.2% (inactive)
16,CCC(=O)N(C)C[C@@H]1Oc2cc(-c3ccc(C#N)cc3)ccc2S(=O)(=O)N([C@@H](C)CO)C[C@@H]1C,-4.05% (inactive)
17,COCC(=O)Nc1ccc2c(c1)[C@H]1C[C@@H](CC(=O)NCc3ccccc3F)O[C@H](CO)[C@H]1O2,-12.4% (inactive)
18,COc1ccc2c3c([nH]c2c1)[C@H](CO)N(Cc1cccc(F)c1)CC31CCN(CC2CC2)CC1,16% (inactive)
19,C[C@H]1CN([C@@H](C)CO)C(=O)c2cccc(NC(=O)CCCCCC(=O)Nc3ccccc3N)c2O[C@H]1CN(C)C(=O)Nc1ccccc1,0.187% (inactive)
20,Cc1ccc(-c2cn3cc([N+](=O)[O-])ccc3n2)cc1,67.1% (active)
21,COc1ccc(S(=O)(=O)N(C)C[C@@H]2Oc3c(NS(=O)(=O)c4ccccc4)cccc3C(=O)N([C@@H](C)CO)C[C@@H]2C)cc1,-7.82% (inactive)
22,Cc1noc(C)c1S(=O)(=O)N(C)C[C@@H]1OCCCC[C@@H](C)Oc2ccc(NC(=O)c3ccccc3)cc2C(=O)N([C@@H](C)CO)C[C@@H]1C,12.5% (inactive)
23,Cn1cnc(C(F)(F)F)c1-c1ccc([N+](=O)[O-])cc1,-7.43% (inactive)
24,Cc1ccc(N/C=C/C(=O)c2ccccc2)cc1C,74.5% (active)

row,SMILES,inhibition
1,Cc1noc(C)c1NC(=O)N(C)C[C@H]1Oc2ccc(NS(=O)(=O)c3ccc(F)cc3)cc2C(=O)N([C@@H](C)CO)C[C@H]1C,-0.097% (inactive)
2,COc1ccc(NC(=O)Nc2ccc3c(c2)[C@@H]2C[C@@H](CC(=O)NCc4ccncc4)O[C@@H](CO)[C@@H]2O3)cc1,6.93% (inactive)
3,COc1ccc2c3c(n(C)c2c1)[C@H](CO)N(C(=O)CC1CC1)CC31CCN(Cc2nccs2)CC1,4.96% (inactive)
4,C[C@@H]1CCCCO[C@@H](CN(C)C)[C@@H](C)CN([C@H](C)CO)C(=O)c2cc(N(C)C)ccc2O1,-6.42% (inactive)
5,C[C@H]1CN([C@@H](C)CO)C(=O)c2cc(-c3ccncc3)cnc2O[C@H]1CN(C)C(=O)c1cccc(F)c1,-3.95% (inactive)
6,COc1ccc(-c2ccc3c(c2)[C@@H]2[C@@H](CCN2S(=O)(=O)c2ccccc2F)[C@H](CO)N3)cc1,-25.5% (inactive)
7,Cc1ccc2oc(=O)c3cnn(CC(=O)N(Cc4ccco4)C4CCCCC4)c3c2c1,64.3% (active)
8,Cc1ccc(NC(=O)C2CCCN2C(=O)OCc2ccccc2)cc1C (configuration not stated),1.81% (inactive)
9,C[C@@H]1CN([C@@H](C)CO)C(=O)c2cc(NS(=O)(=O)c3ccccc3)ccc2O[C@H]1CN(C)CC1CCCCC1,-4.25% (inactive)
10,O=C(CSC(=S)N1CCOCC1)c1ccccc1,69.5% (active)
11,O=C(c1ccc(F)cc1)N1CC2(C1)[C@H](c1ccccc1)[C@@H](CO)N2Cc1ccccn1,-5% (inactive)
12,C[C@@H]1CN([C@@H](C)CO)S(=O)(=O)c2ccc(-c3ccc(C#N)cc3)cc2O[C@H]1CN(C)Cc1ccccn1,12.2% (inactive)
13,C[C@@H]1CCCCO[C@H](CN(C)CC2CC2)[C@@H](C)CN([C@H](C)CO)C(=O)c2cc(NC(=O)Cc3ccccc3)ccc2O1,2.52% (inactive)
14,O=C(Nc1ccccc1Cl)/C(Cl)=C(\Cl)S(=O)c1ccccc1 (configuration not stated),98.9% (active)
15,COCCNC(=O)C[C@H]1CC[C@H]2[C@H](COc3ccc(NC(=O)C4CCOCC4)cc3C(=O)N2C)O1,-14% (inactive)
16,CS(=O)(=O)N1[C@@H](C#N)[C@H](c2ccc(C#CC3CCCCC3)cc2)[C@@H]1CO,-5.08% (inactive)
17,C[C@H](CO)N1C[C@H](C)[C@@H](CN(C)Cc2ccccc2)OCCCC[C@H](C)Oc2ccc(NC(=O)Cc3ccccc3)cc2C1=O,3.25% (inactive)
18,CCCNC(=O)N1[C@H](C#N)[C@@H](c2ccccc2C2=CCCCC2)[C@@H]1CO,8.2% (inactive)
19,COc1cccc(CNCc2ccc3c(c2)OCO3)c1,-10.4% (inactive)
20,Cc1ccc2oc(=O)c3cnn(CC(=O)N4CCCCCC4)c3c2c1,15.6% (inactive)
21,CC(C)NC(=O)N(C)C[C@H]1OCCCC[C@H](C)Oc2ccc(NC(=O)CCC(F)(F)F)cc2C(=O)N([C@H](C)CO)C[C@H]1C,1.7% (inactive)
22,Cc1ccc(-c2cnc3c(c2)C(=O)N([C@H](C)CO)C[C@H](C)[C@@H](CN(C)S(C)(=O)=O)O3)cc1,14.4% (inactive)
23,C[C@H]1CN([C@@H](C)CO)C(=O)c2cc(NC(=O)Cn3cnnn3)ccc2O[C@H]1CN(C)C(=O)NC1CCCCC1,-0.859% (inactive)
